# Measured values: the supplement of paper PMC6411743
# ± gives the standard deviation of the averaged measurements. The full data set covers some 5,400 targets. This sample favours those with the largest changes.
# Compound: Nc1nc2c(ncn2[C@@H]2O[C@H](COP(=O)(O)OP(=O)(O)OP(=O)(O)O)[C@@H](O)[C@H]2O)c(=O)[nH]1 [guanosine triphosphate]
# Experiment: NP40-soluble protein abundance relative to vehicle (solubility fold change) (ratio); higher = more soluble protein in presence of GTP
# Procedure: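 Solubility proteome profiling in Jurkat crude lysate. Lysate was treated with Mg-GTP (0.1-10 mM) for 10 min at room temperature and 3 min at 37 °C, then solubilised with 0.8% NP40 and benzonase, followed by ultracentrifugation. Proteins were quantified by TMT10 LC-MS/MS; the value is the NP40-soluble abundance relative to the NP40-processed vehicle, from 3 independent experiments.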
# UniProt Q9H0C8, sequence (Q9H0C8 whole entry): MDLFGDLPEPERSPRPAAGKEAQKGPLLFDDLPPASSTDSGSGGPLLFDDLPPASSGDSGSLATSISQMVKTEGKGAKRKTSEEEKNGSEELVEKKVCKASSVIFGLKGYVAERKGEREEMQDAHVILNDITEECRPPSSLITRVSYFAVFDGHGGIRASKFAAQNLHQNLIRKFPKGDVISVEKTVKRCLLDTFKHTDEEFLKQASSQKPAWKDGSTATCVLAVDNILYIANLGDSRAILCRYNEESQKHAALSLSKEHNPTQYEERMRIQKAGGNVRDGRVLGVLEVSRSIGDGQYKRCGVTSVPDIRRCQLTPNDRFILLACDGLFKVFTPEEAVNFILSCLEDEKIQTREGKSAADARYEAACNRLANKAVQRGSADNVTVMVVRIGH
# UniProt Q96EM0, sequence (Q96EM0 whole entry): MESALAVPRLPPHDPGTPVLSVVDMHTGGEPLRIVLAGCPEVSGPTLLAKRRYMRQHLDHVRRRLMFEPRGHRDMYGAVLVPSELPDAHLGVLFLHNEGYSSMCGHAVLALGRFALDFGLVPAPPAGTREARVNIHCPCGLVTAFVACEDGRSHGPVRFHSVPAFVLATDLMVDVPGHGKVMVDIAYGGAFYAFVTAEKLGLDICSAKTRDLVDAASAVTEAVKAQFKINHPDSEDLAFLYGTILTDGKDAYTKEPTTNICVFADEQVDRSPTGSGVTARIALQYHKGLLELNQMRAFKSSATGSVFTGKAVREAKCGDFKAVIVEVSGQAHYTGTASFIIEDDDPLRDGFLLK
# UniProt Q96HS1, sequence (Q96HS1 whole entry): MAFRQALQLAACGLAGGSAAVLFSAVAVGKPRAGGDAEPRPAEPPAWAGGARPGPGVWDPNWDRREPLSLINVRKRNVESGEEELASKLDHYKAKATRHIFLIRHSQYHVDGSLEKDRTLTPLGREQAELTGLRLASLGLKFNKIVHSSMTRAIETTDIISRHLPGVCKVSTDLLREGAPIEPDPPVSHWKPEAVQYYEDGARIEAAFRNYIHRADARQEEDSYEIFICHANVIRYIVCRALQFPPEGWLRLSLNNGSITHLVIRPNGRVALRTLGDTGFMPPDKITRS
# UniProt Q9UBD5, sequence (Q9UBD5 whole entry): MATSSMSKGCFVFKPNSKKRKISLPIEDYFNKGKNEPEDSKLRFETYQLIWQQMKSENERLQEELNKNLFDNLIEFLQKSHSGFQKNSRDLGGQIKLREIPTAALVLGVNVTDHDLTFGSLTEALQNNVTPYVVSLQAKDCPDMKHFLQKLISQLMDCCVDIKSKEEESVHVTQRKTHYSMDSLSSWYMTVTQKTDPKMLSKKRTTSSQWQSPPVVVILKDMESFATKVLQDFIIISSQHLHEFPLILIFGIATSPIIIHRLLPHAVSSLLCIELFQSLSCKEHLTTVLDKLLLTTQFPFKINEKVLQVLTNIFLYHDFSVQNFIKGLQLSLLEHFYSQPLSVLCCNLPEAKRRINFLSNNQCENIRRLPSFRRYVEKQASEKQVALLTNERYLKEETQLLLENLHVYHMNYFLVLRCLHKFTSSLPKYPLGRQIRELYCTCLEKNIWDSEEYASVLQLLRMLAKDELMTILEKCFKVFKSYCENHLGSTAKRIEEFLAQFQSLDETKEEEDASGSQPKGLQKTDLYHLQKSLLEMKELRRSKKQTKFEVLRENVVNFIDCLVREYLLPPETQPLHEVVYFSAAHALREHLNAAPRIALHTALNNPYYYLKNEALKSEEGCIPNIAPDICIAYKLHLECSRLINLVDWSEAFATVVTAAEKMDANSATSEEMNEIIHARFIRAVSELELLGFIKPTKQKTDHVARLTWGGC
# UniProt Q9BTT4, sequence (Q9BTT4 whole entry): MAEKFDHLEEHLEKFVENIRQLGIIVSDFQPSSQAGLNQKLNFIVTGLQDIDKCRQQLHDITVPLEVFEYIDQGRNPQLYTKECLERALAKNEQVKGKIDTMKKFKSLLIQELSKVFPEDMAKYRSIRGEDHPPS
Target,NP40-soluble protein abundance (concentration: 0.1mM),NP40-soluble protein abundance (concentration: 0.5mM),NP40-soluble protein abundance (concentration: 1mM),NP40-soluble protein abundance (concentration: 2mM),NP40-soluble protein abundance (concentration: 4mM),NP40-soluble protein abundance (concentration: 6mM),NP40-soluble protein abundance (concentration: 8mM),NP40-soluble protein abundance (concentration: 10mM)
PGAM5 (UniProt Q96HS1),1.03 ± 0.034,1.09 ± 0.073,1.18 ± 0.14,1.4 ± 0.26,1.67 ± 0.38,1.79 ± 0.45,1.86 ± 0.4,1.95 ± 0.47
UniProt Q9UBD5|Q9UBD5-2,0.981 ± 0.061,1.06 ± 0.076,0.957 ± 0.092,1.04 ± 0.049,0.998 ± 0.069,1.04 ± 0.04,1.02 ± 0.1,1.07 ± 0.018
UniProt Q96EM0,0.976 ± 0.19,0.971 ± 0.15,0.869 ± 0.093,0.892 ± 0.11,1.02 ± 0.026,0.929 ± 0.095,0.85 ± 0.16,0.895 ± 0.085
ILKAP (UniProt Q9H0C8),0.959 ± 0.034,0.95 ± 0.023,0.905 ± 0.049,0.904 ± 0.058,0.88 ± 0.058,0.897 ± 0.048,0.87 ± 0.049,0.869 ± 0.065
MED10 (UniProt Q9BTT4),1.01 ± 0.2,1.03 ± 0.098,0.973 ± 0.028,1.07 ± 0.11,0.95 ± 0.094,1.08 ± 0.05,0.968 ± 0.092,1.07 ± 0.038
